Among all 1,100 compounds or so, fewer than 10 were called active. Another 6% or so got no clear call; they are omitted. A selection follows. Unmarked numbers belong to inactive results. Calls come from the whole dose curve; as a rule, active = well fitted cell-killing curve with a large enough effect; inconclusive = small, poorly fitted or top-dose-only effect; inactive = flat fitted curve, though single readings scatter.
Test: qHTS of Nrf2 Activators: Hit Validation in Cytotox Assay;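 note: compound exposure lasted 24 hours before the ATP readout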; for activity change, negative = cytotoxicity: 0% is about no effect
Conditions: Cell viability counter-screen for Nrf2 activator hits; series mostly up to 46.1 µM; activity change, negative = cytotoxicity: at the top concentration
From the text: Many diseases have some form of oxidative stress injury and ties to inflammation, causing a host of problems for the patient. The antioxidant response element (ARE) plays an important role in alleviating the harmful effects of oxidative stress. The antioxidant response element (ARE) is a transcriptional regulatory element involved in the activation of genes coding for a number of antioxidant proteins and detoxifying enzymes. These enzymes work in concert to protect tissues from oxidative insults and chemical toxicities in human hepatocytes and immune cells. The protective effects of ARE activation are primarily triggered through Nrf2 (NF-E2-related factor) binding to and activating AREs. It is known that Nrf2 controls the production of over 250 antioxidant and detoxification proteins (Hu et al., 2006), thereby protecting tissues by increasing cellular antioxidant content and suppressing inflammatory signaling pathways. The transcription factor Nrf2 is a central link between oxidative chemicals, such as phenolic antioxidants and electrophilic compounds, and the activation of ARE. Nrf2 levels are constitutively low as a consequence of its interaction with Keap1, which targets its degradation (Zipper and Mulcahy, 2002). Electrophiles react with key cysteine residues in Keap1, releasing Nrf2 and allowing its translocation to the nucleus. Once within the nucleus, Nrf2 complexes with coactivators such as p300, and binds to the AREs to induce gene transcription of cytoprotective enzymes, resulting in the prevention of toxicity. Activation of Nrf2 protects tissues by increasing cellular antioxidant content and suppressing inflammatory signaling pathways. Identifying novel and potent Nrf2 activators by using the AREc32 cell line to detect ARE activation by small molecules will lead to the identification and development of probes to study protective pathways in multiple tissues. These specific probes are essential to study the ARE pathway, and eventually to determine whether this pathway does activate genes that could protect against a host of diseases, including cardiovascular diseases, obesity, diabetes, Alzheimer's, and Parkinson's disease.
This project's aim is to identify novel and potent Nrf2 activators by using the AREc32 cell line to detect ARE activation by small molecules, which will lead to the identification and development of probes to study the ARE pathway. Cytotoxic compounds are flagged as active, and inactivity is desired in this assay.
NIH Chemical Genomics Center [NCGC]
NIH Molecular Libraries Probe Centers Network [MLPCN]
Assay Submitter (PI): Curtis Klaassen, University of Kansas Medical Center
Cell viability after compound treatment was measured using a luciferase-coupled ATP quantitation assay (CellTiter-Glo, Promega) in AREc32_fluc cells. The change of intracellular ATP content indicates the number of metabolically competent cells after compound treatment. AREc32_fluc cells were harvested from T225 flask and resuspended in phenol red free OPTI-MEM medium with 5% FBS. Then 5 microL of 200,000 cells/ml resuspended cells was dispensed into each well of white, solid bottom, 1536-well tissue culture-treated plates using a Multidrop Combi dispenser. After overnight culture at 37 degrees C with 5% CO2, a total of 23 nL of compounds at 7 selected concentrations from the cherry pick or positive control (40 uM stock of CDDO-IM and 2 mM of tBHQ) in DMSO was transferred to each well of the assay plate using a pintool (Kalypsys, San Diego, CA), and the plates were further incubated at 37 degrees C with 5% CO2 for 24 hours. After that, 4 microL of CellTilter-GloTM luminescent substrate mix (Promega) was added to each well. The plate was incubated at room temperature for 30 minutes. The plates were measured on a ViewLux plate reader (PerkinElmer) with clear filter.
Potency is the fitted concentration of half-maximal effect.

Structure (SMILES)	activity change, negative = cytotoxicity [%]	Potency
Fc1cc(F)c2nc(Nc3nc4cc5c(cc4s3)OCO5)sc2c1	-28.7	–
CC(=O)c1cccc(NC(=O)c2cc(Cl)sc2Cl)c1	2.61	–
O=C(CSc1ccc(-c2ccco2)nn1)N1CCCCCC1	0.45	–
O=C(NC(=S)Nc1cc([N+](=O)[O-])ccc1Cl)c1ccccc1	2.33	–
O=C(N/N=C\c1ccco1)Nc1cccc(Cl)c1	-10.8	–
O=C(Nc1ccccc1F)c1cc(-c2ccco2)nc2ccccc12	9.87	–
O=C(Nc1ccccc1C(=O)NCCc1ccccc1)c1ccco1	5.2	–
Cc1ccccc1OCC(=O)Nc1ccccc1CO	11.9	–
CN(C)CCN(C(=O)/C=C/c1cccs1)c1nc2ccc(F)cc2s1	-13.7	–
N/C(=N\OC(=O)c1ccco1)c1cccc(Br)c1	3.8	–
CCOC(=O)c1ccccc1N/C=C/C(=O)c1ccccc1	1.71	–
CC1CCCCC1NC(=O)COC(=O)c1c2c(nc3ccccc13)/C(=C/c1ccco1)CC2 (stereo not given)	-2.82	–
CC(C)Nc1ccc(-c2nc(-c3ccco3)no2)cc1[N+](=O)[O-]	10.1	–
O=C(NC(=S)Nc1ccc(Br)cn1)c1cccs1	2	–
COc1ccccc1NC(=O)C(=O)Nc1ccccn1	-2.4	–
N#C/C(=C(/O)c1ccc(Br)s1)c1nc2ccccc2[nH]1	-1.87	–
O=C(Nc1cc(-c2nc3cc(Cl)ccc3o2)ccc1Cl)c1ccco1	2.73	–
C/C(=N/NC(=O)CNC(=O)/C=C/c1ccco1)c1ccc(Cl)cc1	-4.27	–
Clc1ccc(C=Cc2ccccn2)cc1	1.25	–
Cc1c(Cl)cccc1NC(=S)NC(=O)c1ccccc1	-23.4	–

Structure (SMILES)	activity change, negative = cytotoxicity [%]	Potency
Brc1cc(Br)c2nc(-c3cccs3)ccc2c1	5.71	–
O=c1[nH]c(SCc2cccc([N+](=O)[O-])c2)nc2[nH]ncc12	0.58	–
Cc1ccc(-c2nc(NCc3ccco3)c3ccccc3n2)cc1	-1.85	–
Cc1ccc(S(=O)(=O)/N=C(/NNC(=O)c2cccc(Cl)c2)c2ccccc2)cc1	-0.738	–
O=[N+]([O-])c1ccc(/C=N/Nc2ccc3ccccc3c2)o1	-19.5	–
O=C(CSc1nc2c(sc3ccccc32)c(=O)n1-c1ccccc1)NCc1ccco1	2.64	–
CCOC(=O)c1c(NC(=O)/C=C/c2ccc(C)o2)sc(C)c1C	4.84	–
Cc1nc(-c2ccccn2)sc1C(=O)Nc1ccc(F)cc1	7.45	–
Nc1c(Cl)cc(N=Nc2ccccc2)cc1Cl	-1.01	–
O=C1COc2ccc(C(=O)COC(=O)/C=C/c3ccco3)cc2N1	-0.414	–
Cn1c(N/N=C/c2cccs2)cc(=O)n(C)c1=O	1.17	–
O=C(c1ccccc1)[C@@H]1[C@@H]2C(=O)N(c3ccc(F)cc3)C(=O)[C@@H]2C2CCCN21 (stereo not given in full)	4.57	–
O=C(NCc1ccco1)c1ccccc1-c1nc(-c2ccc(F)cc2)no1	2.78	–
CC(C)C(=O)Nc1nnc(-c2ccco2)s1	6.12	–
S=c1[nH]nc(-c2ccncc2)n1/N=C/C=C/c1ccco1	6.05	–
CC(C)CCn1c(O)c(N=Nc2ccccn2)c2ccccc21	5.08	–
S=C(NNc1ccc2ccccc2c1)NC1CCCCC1	-1.82	–
O=C(Nc1ccccn1)Nc1ccccc1Cl	6.29	–
O=c1cc(-c2ccccc2Cl)oc2c(Br)ccc(O)c12	-1.03	–
CC(=O)c1sc2nc(-c3cccs3)cc(C(F)(F)F)c2c1N	-2.42	–

Structure (SMILES)	activity change, negative = cytotoxicity [%]	Potency
CCOC(=O)N1CCc2c(sc3c2C(=O)NC(c2ccccc2)N3)C1 (stereo not given)	-11.2	–
O=C1C(=Cc2ccccc2[N+](=O)[O-])Cc2ccccc21	-13.3	–
O=C(/C=C/c1ccccc1Cl)Nc1nc(-c2cccs2)ns1	-0.488	–
Clc1nc(-c2ccccc2)cc(-c2ccccc2)n1	2.29	–
O=C(N=Nc1c(O)[nH]c2ccc(Br)cc12)c1ccco1	-0.259	–
Oc1ccc2ccccc2c1N=Nc1ccccn1	–	5.17 µM (active)
Cc1cc(NC(=O)c2ccccc2)nc2c1c(=O)oc1ccccc12	1.23	–
Cc1ccc(N=C2NC(=O)S/C2=C\c2ccco2)cc1	-1.78	–
C(=Cc1cnnc2ccccc12)c1ccccc1	-3.58	–
O=C(c1nn2c(C(F)(F)F)cc(-c3ccco3)nc2c1Br)N1CCCc2ccccc21	-15	–
O=C1Nc2ccccc2SC1=Cc1ccccc1	1.37	–
COc1ccc([N+](=O)[O-])cc1C1NN=C(c2ccccc2O)S1 (stereo not given)	-3.67	–
O=C(N/N=C/c1ccc(-c2cccc([N+](=O)[O-])c2)o1)c1cccs1	-2.3	–
c1ccc(N2CC3COc4ccccc4C3=N2)cc1 (stereo not given)	4.77	–
O=c1oc2ccccc2cc1-c1nc(-c2cccs2)cs1	2.24	–
O=c1[nH]c(/C=C/c2ccccc2[N+](=O)[O-])nc2ccccc12	0.48	–
Cc1ccc(Cn2c(/C=C/c3ccco3)nc3ccccc32)cc1	-21.8	–
CCCn1c(-c2cccs2)nc2nc3ccccc3nc21	5.71	–
NC(=S)NN=C1CSSC1	-21.6	–
Cn1c(/N=C(\N)c2ccccc2)nc2ccccc21	-3.63	–
